# Assay results as given in PubChem BioAssay AID2016 (NMMLSC, 2009).
# The campaign covered roughly 330,000 compounds. About 1,700 (0.52%) were called active. What follows is part of a selection rich in actives, with near analogues and random picks from the rest. A number with no mark means an inactive call.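 How the source made its calls: active means GFP response versus DMSO above a set limit, roughly screen mean plus 3 SD (cut at about 180% in these data); inconclusive means fewer than 70 cells counted for a yeast strain; inactive means the rest.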
# Experiment: modulators of MEP2-GFP levels in yeast, primary screen, S. cerevisiae, multiplex flow cytometry, MLPCN library (AID 2016);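 further: median GFP fluorescence of the barcode-gated MEP2-GFP cells per well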
# Conditions: S. cerevisiae MEP2-GFP strain, 3 h, at 10 µM, active compounds read high, 100% = DMSO control level
row,Compound,GFP response vs DMSO
1,N#CC(C#N)=CN=c1ccn(Cc2ccc(Cl)cc2Cl)cc1,107%
2,Cc1cc(C)n(-c2ccc(NC(=O)C3CCCCN3C(=O)c3cccs3)cc2)n1 (configuration not stated),92.9%
3,Cc1ccc2nc3c(cc(C(=O)NCCc4ccccc4)c(=N)n3CC3CCCO3)c(=O)n2c1 (configuration not stated),238% [may fluoresce violet] (active)
4,COc1ccc(/C=C(\C#N)c2c[nH]c3ccccc23)cc1,98.7%
5,C[N+](C)(C)CCNC(=O)c1cc[n+](Cc2ccccc2)c(/C=N/O)c1,104%
6,Cc1ccc(C(=O)Nc2ccn(C)n2)cc1,109%
7,CC(C)(C)C1CCC(C(=O)NCC(c2cccs2)N2CCOCC2)CC1 (configuration not stated),99%
8,O=C(CS(=O)(=O)c1cn(Cc2ccc(Cl)cc2)c2ccccc12)N1CCOCC1,91.9%
9,CN1CCN(C(=O)Cn2c(C(F)(F)F)nc3ccccc32)CC1,103%
10,Cc1cc(C)c2nc(N(CCN(C)C)C(=O)/C=C/c3cccs3)sc2c1,110%
11,Cc1ccc(C2Nc3cccc4cccc(c34)N2)cc1,110%
12,CCOc1cc(N2CCOCC2)c(OCC)cc1NC(=O)COc1cccc(Cl)c1,107%
13,CC(=O)N(C)c1ccc(NC(=O)C(F)(F)F)cc1,100%
14,O=C(COC(=O)c1ccc(O)cc1O)c1ccc2c(c1)OCCO2,110%
15,Cc1ccc(C2(C)NC(=O)N(CC(=O)N3CC(=O)Nc4ccccc43)C2=O)cc1 (configuration not stated),95%
16,CC(NCC(=O)Nc1cc(Cl)cc(Cl)c1)c1ccccc1 (configuration not stated),91.3%
17,CC(C)(C)C(=O)Nc1ccc(-c2cn3cccnc3n2)cc1,119%
18,O=C(COc1ccc(Cl)cc1)Nc1ccccc1CO,98.3%
19,CCOCCOC(=O)C1=C(C)NC(=O)NC1c1ccc2c(c1)OCO2 (configuration not stated),111%
20,CSc1nc2nc3c(c(=O)n2[nH]1)CCC3,95.3%
21,CC(C)(C)NC(=O)C(c1ccc(Cl)cc1)N(CCO)C(=O)c1snc(C(N)=O)c1N (configuration not stated),97.4%
22,CCOC(=O)C(CC)Sc1ncnc2c1nnn2-c1ccc(F)cc1 (configuration not stated),191% (active)

row,Compound,GFP response vs DMSO
1,Cc1nnc(N(Cc2ccco2)C(=O)c2ccno2)s1,99%
2,O=[N+]([O-])c1ccc(N2CCNCC2)cc1NCc1cccnc1,309% [may fluoresce violet] (active)
3,CCCCCCCCCCCCCCCC(=O)OC/C=C(C)/C=C/C=C(C)/C=C/C1=C(C)CCCC1(C)C,107%
4,COc1ccc2[nH]c(=O)c(C3c4cc(OC)c(OC)cc4CCN3C(=O)c3ccco3)cc2c1 (configuration not stated),105%
5,Cc1noc(C)c1-c1nc(CSc2ccc(Cl)cc2)no1,105%
6,Cc1cccc(NC(=O)N2CCCCCC2)c1C,98.3%
7,CCOC(=O)N1CCN(C(=O)CNC(=O)Cc2ccc(Cl)cc2)CC1,106%
8,Cc1ccc2nc(-c3ccc(SCC(=O)Nc4cc(C)on4)nc3)[nH]c2c1,103%
9,Nc1nnc(SCC(=O)OCc2ccc(Cl)c(Cl)c2)s1,95.3%
10,O=C(NCc1ccccc1Cl)C1CCN(S(=O)(=O)c2cccc3nonc23)CC1,287% [may fluoresce violet] (active)
11,O=C(Nc1cccc2cccnc12)c1cccc(Cl)c1,567% [may fluoresce violet] (active)
12,CN(C)C(=O)c1cccn(Cc2cccc(C(F)(F)F)c2)c1=O,97.2%
13,CCN(CC(=O)NC(=O)NCc1ccccc1)Cc1nc2ccccc2c(=O)[nH]1,98.5%
14,Cc1cc(C)cc(N(CC(=O)NC2CCCC2)C(=O)CCC(=O)Nc2nccs2)c1,107%
15,CCC1(C)Cc2c(sc3[nH]c(=S)n(Cc4ccccc4)c(=O)c23)CO1 (configuration not stated),234% [may fluoresce violet] (active)
16,O=C(c1ccco1)N(Cc1nc2ccccc2c(=O)[nH]1)C1CCCC1,271% [may fluoresce violet] (active)
17,CCCCCCNCCn1cnc2c(N)ncnc21,97.1%
18,Cn1c(COc2ccc(Cl)cc2)nc2ccccc2c1=O,102%
19,O=C(OCC(=O)N1CCCCCC1)c1ccc(Cl)nc1,105%
20,COC(=O)C(C)n1cnc2c(nnn2-c2ccc(F)cc2)c1=O (configuration not stated),95.3%
21,C=CCN1CC(C)/C(=N\O)CC1C (configuration not stated),93.2%
22,O=C(CS(=O)(=O)c1cn(Cc2cccc(F)c2)c2ccccc12)N1CCCCC1,236% [may fluoresce violet] (active)

row,Compound,GFP response vs DMSO
1,CCOC(=O)N1CCN(C(=O)COc2ccc(Cl)cc2C)CC1,184% [may fluoresce violet] (active)
2,CCSC1=NCCN1C(=O)c1ccc(S(=O)(=O)N(CC)CC)cc1,106%
3,O=C(NCc1ccco1)/C(=C/c1ccco1)NC(=O)c1ccccc1,206% [may fluoresce violet] (active)
4,CCN(CC(=O)NCc1cccs1)C(=O)c1ccc(OC)c(S(=O)(=O)N2CCOCC2)c1,96%
5,O=C(CC1CCCCC1)NCc1ccc(F)cc1,92.1%
6,COc1ccc(C)cc1NC(=O)CN(C)S(=O)(=O)c1ccc2c(c1)n(C)c(=O)c(=O)n2C,110%
7,CN(Cc1ccc(F)cc1)C(=O)CN1C(=O)c2ccccc2S1(=O)=O,95%
8,CCC(C)(C)NC(=O)C(c1cccn1C)N(Cc1ccc(C)cc1)C(=O)Cn1nnc2ccccc21 (configuration not stated),200% [may fluoresce violet] (active)
9,CNC(=O)Nc1cc(C(C)(C)C)no1,107%
10,COc1ccc(CCNc2cc(N3CCN(C(=O)c4ccccc4OC)CC3)ccc2[N+](=O)[O-])cc1OC,180% [may fluoresce violet] (active)
11,CCC(CO)Oc1cc(NC(=O)c2ccc(Cl)cc2)c2ncn(C(C)C)c2c1 (configuration not stated),102%
12,Nc1nc(Sc2ncccc2[N+](=O)[O-])n[nH]1,96.3%
13,CC(=O)C1=C(C)NC(=O)NC1c1ccc2c(c1)OCO2 (configuration not stated),179% [may fluoresce violet] (active)
14,CCOc1ccc(CN(Cc2ccco2)C(c2cccs2)c2nnnn2C(C)(C)C)cc1 (configuration not stated),98.9%
15,Oc1ccc(C2Nc3cccc4cccc(c34)N2)cc1,184% (active)
16,COc1ccc(C(=O)NCCSc2ccccc2C)cc1,99.7%
17,COc1ccc(S(=O)(=O)NCC(c2ccco2)N2CCOCC2)cc1 (configuration not stated),97.3%
18,CCCN1C2CCCC1CC(NC(=O)c1cccc(OC)c1)C2 (configuration not stated),93.2%
19,O=C(O)c1cccc2c1C(=O)N(C1CCCC1)C2,97.4%
20,O=C(NCC(=O)N1CCN(c2ccccc2F)CC1)c1cccs1,111%
21,COc1ccc(-n2nc(C(=O)NCC(=O)N3CCCCCC3)c3ccccc3c2=O)cc1Cl,107%
22,COc1ccc(CNC(=O)CN2CCC(n3nnc4cc(F)ccc43)CC2)cc1,88.8%

row,Compound,GFP response vs DMSO
1,Cc1cc(=O)oc2cc(NC(=O)C(C)Oc3ccccc3)ccc12 (configuration not stated),99.1%
2,Cc1cc(=O)oc2c3c(cc(OCC(=O)NCCC(=O)N[C@@H](C)C(=O)O)c12)OC(C)(C)CC3,92.9%
3,COC(=O)/C(=C\Nc1ccccc1)NC(=O)c1ccc(Cl)cc1Cl,91.1%
4,COc1ccc(S(=O)(=O)N(C)CC(=O)NCCCN2CCOCC2)cc1Cl,95.1%
5,CNS(=O)(=O)c1cccc(C(=O)NC2CCCc3ccccc32)c1 (configuration not stated),102%
6,CCc1ccc2nc(N(CCCN(C)C)C(=O)c3ccc4c(c3)OCCO4)sc2c1,104%
7,COc1ccc(N2C(=O)CCC(C(=O)N(C)C3CCCCC3)C2c2ccc(OC)c(OC)c2)cc1 (configuration not stated),99.1%
8,COc1ccccc1CN1CCCC(N2CCN(c3ccc(F)cc3)CC2)C1 (configuration not stated),485% [may fluoresce violet] (active)
9,COc1ccc(CNC(=O)CN(C(=O)c2csnn2)c2cnc3ccccc3c2)cc1,102%
10,C/C(=N\NS(=O)(=O)c1ccc(Cl)cc1)c1ccc(NC(=O)c2ccco2)cc1,102%
11,Cc1ccc(C(=O)N/C(=C\c2ccco2)C(=O)N2CCSCC2)cc1C,109%
12,O=C(c1ccccc1)N1CCN(c2ccc([N+](=O)[O-])c(NCc3ccco3)c2)CC1,102%
13,COc1ccc(C(=O)Nc2cccc(S(C)(=O)=O)c2)cc1,112%
14,Cc1cc2cc3c(cc2nc1SCC(=O)Nc1c(C)cccc1C)CCC3,94.7%
15,CCc1nc2ccccc2n(CCOCCOCCn2c(=O)c(CC)nc3ccccc32)c1=O,105%
16,COc1ccccc1C(=O)NCC(=O)OCC(=O)Nc1nnc(-c2ccccc2)o1,99.7%
17,CCOC(=O)C1CCN(c2c(Nc3cc(C)cc(C)c3)c(=O)c2=O)CC1,115%
18,COc1ccccc1OCCCC(=O)Nc1ccc2c(c1)OCCO2,92.3%
19,CCOc1ccc(C(C(=O)NC2CCCC2)N(C(=O)c2snc(C(N)=O)c2N)C2CCCC2)cc1 (configuration not stated),113%
20,O=C(O)c1cc(S(=O)(=O)NC2CCCc3ccccc32)ccc1O (configuration not stated),232% [may fluoresce violet] (active)
21,Cc1ccc(S(=O)(=O)N(Cc2cc3ccccc3[nH]c2=O)CC2CCCO2)cc1 (configuration not stated),195% [may fluoresce violet] (active)
